Data published in PubChem BioAssay.
The source made the active and inactive calls.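 How the source made its calls, unless noted: active means inhibition over a set limit, the all-compound mean plus 3 SD, in both replicate runs; inconclusive means over that limit in just one replicate run; inactive means at or under that limit in both runs.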

experiment: RAM pathway blockade in budding yeast – dse1pr::URA3 reporter, 5-FOA selection, pilot screen (AID 869);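 further: 0% = DMSO wells with no growth and 100% = 10 µM 1-NA-PP1 with full growth; RAM network block rescues cells from 5-FOA so hits raise OD615 growth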; conditions: S. cerevisiae dse1pr::URA3 5-FOA growth, OD615, 2 d; at 10 µM; active compounds read high; strain carries analog-sensitive mutant Cbk1 kinase

Compound | inhibition
O=C(c1ccc2nc(N3CCCCC3)sc2c1)N1CCN(c2ccccn2)CC1 | 2.38% (inactive)
CC(C)CCNC(=O)Cn1c(NCCC(C)C)nc2c1c(=O)n(C)c(=O)n2C | 0.94% (inactive)
CC(=O)NC(C)c1nc2ccccc2n1C(C)C (stereo not drawn) | 3.16% (inactive)
NC(=O)CSc1cn(CCNC(=O)c2cccs2)c2ccccc12 | 1.34% (inactive)
Cc1cccc(C2CC(c3ccc(Cl)cc3)Nc3nc(N)nn32)c1 (stereo not drawn) | 0.01% (inactive)
CCOC(=O)CN1CC23C=CC(O2)C(C(=O)Nc2ccc(C(C)=O)cc2)C3C1=O (stereo not drawn) | 1.26% (inactive)
CCCSc1nnc(N2C(=O)CC(c3ccsc3)C3=C2CCCC3=O)s1 (stereo not drawn) | 0.25% (inactive)
O=C(CN1CCN(Cc2ccc(F)cc2Cl)C1=O)NCCCN1CCOCC1 | 0.47% (inactive)
CN(C)CCCN1C(=O)CSC1c1ccccc1 (stereo not drawn) | 1.47% (inactive)
COC(=O)Cn1c(=O)c2c(nc3n2CC(C)CN3c2ccc(C)c(C)c2)n(C)c1=O (stereo not drawn) | 1.25% (inactive)
CCCSC1=C(C#N)C(c2cc(OC)ccc2OC)CC(=O)N1 (stereo not drawn) | 1.42% (inactive)
O=C(Nc1ccc(CN2CCOCC2)cc1)c1cc2ccccn2n1 | 0.65% (inactive)
CCN(CC)CCn1c(=N)n(CCO)c2ccccc21 | 0.605% (inactive)
CCN(CCCNS(=O)(=O)c1ccc2c(c1)oc(=O)n2C)c1cccc(C)c1 | 0.695% (inactive)
COc1ccc(OC)c(C2=NOC(C(=O)Nc3c(C)n(C)n(-c4ccccc4)c3=O)C2)c1 (stereo not drawn) | 0.74% (inactive)
O=C(Cn1cc2c(n1)CCCCC2)N1CCc2ccccc2C1 | 1.98% (inactive)
Cn1c(=O)c2c(nc(SCCCC#N)n2Cc2c(F)cccc2Cl)n(C)c1=O | 3.15% (inactive)
CCN1CCN(Cc2ccc(NC(=O)Nc3ccccc3)cc2)CC1 | 1.09% (inactive)
CCOC(=O)N1CCN(Cc2nc3c(c(=O)n(C)c(=O)n3C)n2Cc2ccccc2)CC1 | 0.61% (inactive)
COCCCNC(=O)Cn1cc2c(n1)CCC(C)C2 (stereo not drawn) | 1.82% (inactive)

Compound | inhibition
C=CCc1ccccc1OCCCCN1CCCC1 | 0.91% (inactive)
COc1ccc(OCC(=O)N2CC3(C)CC2CC(C)(C)C3)cc1 (stereo not drawn) | 1.06% (inactive)
O=C1c2ccccc2C(Nc2ccc(-c3nc4ccccc4[nH]3)cc2)N1Cc1ccco1 (stereo not drawn) | 2.23% (inactive)
CCCNc1nc(N2CCOCC2)nc(N2CCOCC2)n1 | 1.26% (inactive)
COCCn1c(SCC(=O)Nc2ccc3c(c2)OCCO3)nc2c(c1=O)SC(C)C2 (stereo not drawn) | 1.71% (inactive)
COc1ccc(NC(=O)C2CCCN2S(=O)(=O)c2cccc3cccnc23)c(OC)c1 (stereo not drawn) | 0.91% (inactive)
CCOC(=O)Cn1ncc(-c2ccccc2)c1N | 1.83% (inactive)
O=C(O)C1CC(=O)N(CCOc2ccccc2)C1 (stereo not drawn) | 0.69% (inactive)
Cc1ccc(-n2c3c(cc(C(=O)NCCCN4CCOCC4)c2=O)C(=O)CC(C)(C)C3)cc1 | -0.26% (inactive)
CCOC(=O)C1CCN(Cc2ccc(OC)c(C)c2OC)CC1 | 1.16% (inactive)
COc1ccc(C(C)N2CC34C=CC(O3)C(C(=O)OCC(C)C)C4C2=O)cc1 (stereo not drawn) | 1.82% (inactive)
Cc1c(NC(=O)C2CCCCN2S(=O)(=O)c2ccc(Cl)cc2)c(=O)n(-c2ccccc2)n1C (stereo not drawn) | 0.76% (inactive)
CC(C)(NC(=O)N1CCCC1)c1cccc(C(C)(C)NC(=O)N2CCCC2)c1 | 0.535% (inactive)
CC(C)NC(=O)c1ccc2c(c1)nnn2C | 2% (inactive)
Cc1ccc(C(=O)CC2(O)C(=O)N(C)c3ccc(Br)cc32)c(C)c1 (stereo not drawn) | 2.44% (inactive)
Cc1ccc(NC(=O)CN(c2ccc3c(c2)OCO3)S(=O)(=O)c2c(C)n[nH]c2C)cc1 | 3.25% (inactive)
COc1ccc(N2CCN(Cc3nc4c(c(=O)n(C)c(=O)n4C)n3Cc3ccccc3C)CC2)cc1 | 1.29% (inactive)
CN(C(=O)c1ccco1)c1nnc(C23CC4CC(CC(C4)C2)C3)s1 | 0.17% (inactive)
CCCC(=O)C1=C(N(C)c2ccccc2)CC(C)(C)C(C(=O)OC)C1=O (stereo not drawn) | -0.705% (inactive)

experiment: RAM signaling pathway blockade in yeast – S. cerevisiae, Pdr1DBD-CYC8 efflux-inhibited sensitized strain, primary screen (AID 1298;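 active means RAM network inhibition above 8.4% in each of two replicates, 3 SD over the compound average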;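 further: 0% = DMSO untreated cells without growth and 100% = 10 µM 1-NA-PP1 full growth; higher means more yeast growth rescued from 5-FOA killing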); conditions: S. cerevisiae cbk1-as DSE1-URA3 strain, 5-FOA growth OD615, 2 d; at 50 µM; active compounds read high

Compound | RAM network inhibition
O=C(c1ccc2nc(N3CCCCC3)sc2c1)N1CCN(c2ccccn2)CC1 | -1.58% (inactive)
CC(C)CCNC(=O)Cn1c(NCCC(C)C)nc2c1c(=O)n(C)c(=O)n2C | -0.63% (inactive)
CC(=O)NC(C)c1nc2ccccc2n1C(C)C (stereo not drawn) | -0.31% (inactive)
NC(=O)CSc1cn(CCNC(=O)c2cccs2)c2ccccc12 | 5.84% (inactive)
Cc1cccc(C2CC(c3ccc(Cl)cc3)Nc3nc(N)nn32)c1 (stereo not drawn) | 3.62% (inactive)
CCOC(=O)CN1CC23C=CC(O2)C(C(=O)Nc2ccc(C(C)=O)cc2)C3C1=O (stereo not drawn) | 1.41% (inactive)
CCCSc1nnc(N2C(=O)CC(c3ccsc3)C3=C2CCCC3=O)s1 (stereo not drawn) | 7.67% (inactive)
O=C(CN1CCN(Cc2ccc(F)cc2Cl)C1=O)NCCCN1CCOCC1 | 1.91% (inactive)
CN(C)CCCN1C(=O)CSC1c1ccccc1 (stereo not drawn) | 0.73% (inactive)
COC(=O)Cn1c(=O)c2c(nc3n2CC(C)CN3c2ccc(C)c(C)c2)n(C)c1=O (stereo not drawn) | 4.14% (inactive)
CCCSC1=C(C#N)C(c2cc(OC)ccc2OC)CC(=O)N1 (stereo not drawn) | 0.78% (inactive)
O=C(Nc1ccc(CN2CCOCC2)cc1)c1cc2ccccn2n1 | 1.45% (inactive)
CCN(CC)CCn1c(=N)n(CCO)c2ccccc21 | 4.92% (inactive)
CCN(CCCNS(=O)(=O)c1ccc2c(c1)oc(=O)n2C)c1cccc(C)c1 | 7.59% (inactive)
COc1ccc(OC)c(C2=NOC(C(=O)Nc3c(C)n(C)n(-c4ccccc4)c3=O)C2)c1 (stereo not drawn) | 3.94% (inactive)
O=C(Cn1cc2c(n1)CCCCC2)N1CCc2ccccc2C1 | 6.93% (inactive)
Cn1c(=O)c2c(nc(SCCCC#N)n2Cc2c(F)cccc2Cl)n(C)c1=O | 4.98% (inactive)
CCN1CCN(Cc2ccc(NC(=O)Nc3ccccc3)cc2)CC1 | 1.93% (inactive)
CCOC(=O)N1CCN(Cc2nc3c(c(=O)n(C)c(=O)n3C)n2Cc2ccccc2)CC1 | 4.53% (inactive)
COCCCNC(=O)Cn1cc2c(n1)CCC(C)C2 (stereo not drawn) | -0.72% (inactive)

Compound | RAM network inhibition
C=CCc1ccccc1OCCCCN1CCCC1 | 1.88% (inactive)
COc1ccc(OCC(=O)N2CC3(C)CC2CC(C)(C)C3)cc1 (stereo not drawn) | 1.07% (inactive)
O=C1c2ccccc2C(Nc2ccc(-c3nc4ccccc4[nH]3)cc2)N1Cc1ccco1 (stereo not drawn) | 2.26% (inactive)
CCCNc1nc(N2CCOCC2)nc(N2CCOCC2)n1 | 2.19% (inactive)
COCCn1c(SCC(=O)Nc2ccc3c(c2)OCCO3)nc2c(c1=O)SC(C)C2 (stereo not drawn) | -0.11% (inactive)
COc1ccc(NC(=O)C2CCCN2S(=O)(=O)c2cccc3cccnc23)c(OC)c1 (stereo not drawn) | -1.73% (inactive)
CCOC(=O)Cn1ncc(-c2ccccc2)c1N | 2.21% (inactive)
O=C(O)C1CC(=O)N(CCOc2ccccc2)C1 (stereo not drawn) | 1.17% (inactive)
Cc1ccc(-n2c3c(cc(C(=O)NCCCN4CCOCC4)c2=O)C(=O)CC(C)(C)C3)cc1 | 3.35% (inactive)
CCOC(=O)C1CCN(Cc2ccc(OC)c(C)c2OC)CC1 | 1.41% (inactive)
COc1ccc(C(C)N2CC34C=CC(O3)C(C(=O)OCC(C)C)C4C2=O)cc1 (stereo not drawn) | 4.69% (inactive)
Cc1c(NC(=O)C2CCCCN2S(=O)(=O)c2ccc(Cl)cc2)c(=O)n(-c2ccccc2)n1C (stereo not drawn) | -0.87% (inactive)
CC(C)(NC(=O)N1CCCC1)c1cccc(C(C)(C)NC(=O)N2CCCC2)c1 | 0.88% (inactive)
CC(C)NC(=O)c1ccc2c(c1)nnn2C | 1.32% (inactive)
Cc1ccc(C(=O)CC2(O)C(=O)N(C)c3ccc(Br)cc32)c(C)c1 (stereo not drawn) | 4.59% (inactive)
Cc1ccc(NC(=O)CN(c2ccc3c(c2)OCO3)S(=O)(=O)c2c(C)n[nH]c2C)cc1 | 5.15% (inactive)
COc1ccc(N2CCN(Cc3nc4c(c(=O)n(C)c(=O)n4C)n3Cc3ccccc3C)CC2)cc1 | -0.26% (inactive)
CN(C(=O)c1ccco1)c1nnc(C23CC4CC(CC(C4)C2)C3)s1 | 5.35% (inactive)
CCCC(=O)C1=C(N(C)c2ccccc2)CC(C)(C)C(C(=O)OC)C1=O (stereo not drawn) | 0.26% (inactive)
